# Test results from PubChem BioAssay AID493152 (Sanford-Burnham Center for Chemical Genomics, 2011).
# This is one part of the list. Unmarked numbers belong to inactive results. The source made the active and inactive calls.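 The calls were made as follows: active = inhibition reaching a set limit in any replicate at 20 µM, the limit being 80% of the first screen's; inactive = the rest.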
# Molecular target: DNA dC->dU-editing enzyme APOBEC-3G (Homo sapiens) (UniProt Q9HC16)
# Test: human A3G ssDNA deamination inhibition, hit confirmation – biochemical, fluorescence, single-stranded DNA substrate, single concentration (AID 493152)
# Settings: recombinant A3G ssDNA deaminase, UDG/FAM-TAMRA fluorescence; at 20 µM; stronger effect = higher value
# DNA dC->dU-editing enzyme APOBEC-3G (Homo sapiens), sequence (Q9HC16 whole entry, looked up): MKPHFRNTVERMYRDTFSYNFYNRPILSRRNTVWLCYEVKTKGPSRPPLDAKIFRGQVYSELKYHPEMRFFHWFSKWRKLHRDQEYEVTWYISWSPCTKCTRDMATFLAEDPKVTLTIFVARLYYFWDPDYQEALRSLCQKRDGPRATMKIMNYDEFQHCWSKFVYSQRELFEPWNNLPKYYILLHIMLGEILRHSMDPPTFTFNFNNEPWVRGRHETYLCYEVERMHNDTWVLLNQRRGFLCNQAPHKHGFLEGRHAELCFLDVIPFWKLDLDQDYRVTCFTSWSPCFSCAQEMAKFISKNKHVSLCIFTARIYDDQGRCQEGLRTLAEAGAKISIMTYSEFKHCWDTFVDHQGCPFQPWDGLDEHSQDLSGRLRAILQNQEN
row,SMILES,inhibition
1,CC(=O)N(C1=C(Cl)C(=O)c2ccccc2C1=O)c1ccc(C(=O)O)cc1,99.2% (active)
2,CCOc1ccc(NC(=O)c2ccc(NC(=O)COC(=O)c3ccc(NC(=O)CC#N)cc3)cc2)cc1,51.5% (active)
3,S=c1[nH]nc2c3c4c(sc3ncn12)CCCC4,80% (active)
4,Cc1ccc(NC(=O)c2sc3nc(N)c(C#N)cc3c2N)cc1,-7.68%
5,CCc1c(C)[nH]c(=S)c(C#N)c1C,89.2% (active)
6,COc1ccccc1-n1c(-c2cc(-c3ccco3)[nH]n2)n[nH]c1=S,50.2% (active)
